NS1 inh: inhibitors of influenza NS1 protein function; Potency, µM (titrated, usually from 46.1 µM), for inactives: at the highest dose activity, positive = more growth; hit rate 0.4% among 270,000; AID 2326; calls by dose curve; further: actives are rising curves; nearly all actives have a fitted effect of over 50% in size
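In this qHTS, NS1 from influenza A is expressed in budding yeast, where it slows growth. Cells are switched from glucose to 2% galactose medium (pH 6.0, -URA), treated with compound, and growth recovery is read at OD600.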
Tb PYK inh: blocks Trypanosoma brucei pyruvate kinase; Q57TT1; TbPYK enzyme, Kinase-Glo Plus ATP luminescence, 45 min; Potency, µM (highest dose often 76.8 µM), inactives show top-dose activity, negative = inhibition, actives largely listed as inhibitors; hit rate 0.12% among 410,000; further: on the % scale 0 is the no-effect control and ±100 the full control effect; nearly all actives have a fitted effect of over 50% in size
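Luminescent Kinase-Glo Plus end-point after 45 min room-temperature reaction of T. brucei pyruvate kinase started with 130 uM ADP (final). Buffer TEA 50 mM pH 7.2 with KCl, MgCl2, BSA, Tween-20; titration-based qHTS with fitted concentration-effect curves.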
RE007 growth inh: less growth of the S. pombe RE007 Vpr strain; S. pombe RE007 Vpr strain, BacTiter-Glo ATP luminescence, 24 h; Potency, µM (titrated, usually from 92.2 µM), for the others: at the top dose activity change, negative = less growth, most hits filed as inhibitors; hit rate 0.21% among 360,000; active means well fitted falling curve with a large enough effect; inconclusive means small, poorly fitted or top-dose-only effect; inactive means no such curve, though single readings can be large or run the other way; further: on the % scale 0 is the no-effect control and ±100 the full control effect; nearly all actives have a fitted effect of over 50% in size
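Fission yeast RE007 carrying one integrated HIV-1 vpr copy, seeded at OD 0.01 in PMG+AL medium with 23 nL pinned compound. Grown 24 h at 30 degrees; viability read by BacTiter-Glo luminescence after 5 min.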
Sm TGR block: inhibitors of Schistosoma mansoni thioredoxin glutathione reductase | Q962Y6 | purified TGR, DTNB reduction, TNB absorbance 405 nm | Potency, µM (highest dose often 114 µM), for inactives: at the highest dose activity change, negative = inhibition, most hits filed as inhibitors | hit rate 3% among 360,000; further: on the % scale 0 is the no-effect control and ±100 the full control effect; nearly all actives have a fitted effect of over 60% in size
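Kinetic colorimetric format: TGR-catalysed, NADPH-driven DTNB reduction monitored via TNB absorbance. Enzyme dispensed at 20 nM; compound exposure 15 min at room temperature before reaction start.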
LmPK inhibitor: blocks Leishmania mexicana pyruvate kinase activity | purified LmPK, Kinase-Glo ATP luminescence, 1 h | Potency, µM (highest dose often 57.5 µM), inactives show top-dose activity change, negative = inhibition, actives largely listed as inhibitors | hit rate 0.37% among 290,000; further: on the % scale 0 is the no-effect control and ±100 the full control effect
Target sequence (Q27686 whole entry, looked up): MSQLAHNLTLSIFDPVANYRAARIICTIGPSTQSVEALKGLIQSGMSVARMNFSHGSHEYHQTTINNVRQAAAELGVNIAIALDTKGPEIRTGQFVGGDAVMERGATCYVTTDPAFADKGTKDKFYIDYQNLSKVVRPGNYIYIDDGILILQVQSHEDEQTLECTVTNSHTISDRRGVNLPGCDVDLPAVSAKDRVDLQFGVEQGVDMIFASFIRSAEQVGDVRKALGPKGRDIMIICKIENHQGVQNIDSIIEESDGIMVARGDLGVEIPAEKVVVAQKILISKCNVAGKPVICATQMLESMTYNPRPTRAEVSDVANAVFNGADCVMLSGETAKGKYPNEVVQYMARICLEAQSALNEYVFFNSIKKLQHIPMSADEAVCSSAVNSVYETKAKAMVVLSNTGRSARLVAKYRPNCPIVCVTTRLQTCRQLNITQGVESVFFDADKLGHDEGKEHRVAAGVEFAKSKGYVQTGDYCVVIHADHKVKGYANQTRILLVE
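Purified LmPK (0.1 nM) converted ADP (0.1 mM) to ATP with PEP (0.5 mM) in imidazole buffer pH 7.2 with KCl and MgCl2, 1 h at room temperature. ATP was read by Kinase-Glo luminescence; data normalized to uninhibited and no-enzyme controls.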
FBPA Giardia inh: Giardia lamblia aldolase inhibition | A8B2U2 | hit rate 0.71% among 290,000 | purified Giardia FBPA | Potency, µM (doses to about 59.6 µM), for the others: at the top dose activity, negative = inhibition, actives largely listed as inhibitors; further: on the % scale 0 is the no-effect control and ±100 the full control effect; nearly all actives have a fitted effect of over 55% in size
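Giardia FBPA (40 nM reagent) was preincubated 10 min at RT with compound (up to 57.5 uM final), then substrate plus GAPDH/TPI/NAD/arsenate coupling system with diaphorase/resazurin was added; resorufin fluorescence (525/598 nm) was read after 20 min.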
* marks the source's active call; other numbers are inactive results; ? = inconclusive; / = no result shown; [ ] = another dose, or the depositor's remark. Compounds with a hit are over-represented: about 3.5% of the library has one in this group of screens. Unless noted, the call rests on the fitted dose curve; in most records, active means well fitted curve in the direction sought with a large enough effect; inconclusive means small, poorly fitted or top-dose-only effect, or another doubt; inactive means no such curve, though single readings can be large; an effect the other way counts as inactive or inconclusive. Potency means the concentration at half of the fitted maximal effect.

SMILES	NS1 inh	Tb PYK inh	RE007 growth inh	Sm TGR block	LmPK inhibitor	FBPA Giardia inh
Cc1nc2sc3c(NCc4ccco4)ncnc3c2c2c1COC(C)(C)C2	14%	3%	-17%	?	2%	-1%
O=C(NCc1ccccc1)C1=C[C@@H](c2ccccc2)C[C@@H](OCc2ccc(CO)cc2)O1	-2%	0%	-12%	50µM*	-1%	?
CC(/C=C/c1ccco1)=N\NC(=O)c1cccnc1	10%	-4%	-11%	35µM*	8%	?
COCCn1c(C)cc(O)c(C(c2ccc(F)cc2)N2CCN(c3ccccc3)CC2)c1=O (stereo not drawn)	/	-15%	/	3.2µM*	/	/
Cc1oc(-c2ccc(Cl)cc2)nc1CS(=O)CC(=O)NCCN1CCCC1 (stereo not drawn)	6%	7%	7%	2%	0%	-7%
O=S(=O)(NCCc1ccccc1)c1cccc(S(=O)(=O)N2CCOCC2)c1	-7%	-1%	6%	35µM*	4%	4%
CC1(C(=O)Nc2ncc(Cc3ccc(Br)cc3)s2)Cc2ccccc2C(=O)O1 (stereo not drawn)	/	3%	/	-9%	/	/
Cc1ccc(Cn2c(C(=O)O)c(CNCc3cccs3)c3ccc(C)cc32)cc1	/	-1%	/	3%	/	/
O=C(Cc1ccccc1)NS(=O)(=O)c1ccccc1	/	5%	10%	/	/	/
COC(=O)[C@@H](NC(=O)O[C@H]1C(=O)c2cc(OC)ccc2O[C@@H]1c1ccc(OC)c(Br)c1)C(C)C	/	/	/	/	/	-4%
Cc1ccc(N=Cc2c(C)[nH]n(-c3nc4ccccc4[nH]3)c2=O)cc1	-4%	?	3.2µM*	-2%	25µM*	16%
CCOc1ccc(C2CC(=O)Nc3c2c(=O)[nH]c2ncnn32)cc1 (stereo not drawn)	/	7%	/	-1%	/	/
O=C(O)CCc1ccc(-c2ccc(Br)cc2)o1	-222%	?	?	7.9µM*	-15%	-1%
O=c1c2cc(N3CCOCC3)ccc2[nH]c(=S)n1Cc1ccco1	27%	?	0%	8.9µM*	-1%	?
Cc1cccc(NC(=O)c2cc3c(n(-c4ccccc4)c2=O)CCCC3=O)n1	-2%	-3%	2%	32µM*	-2%	?
O=C(NCC(=O)N(Cc1cccs1)C(C(=O)NC1CCCCC1)c1ccncc1)c1ccco1 (stereo not drawn)	-7%	0%	-1%	45µM*	0%	-7%
CC(C1CC2CCC1C2)n1c(-c2ccco2)n[nH]c1=S (stereo not drawn)	/	?	12%	-6%	13µM*	-15%
CC(C)OCCCNC1=C(Cl)C(=O)c2ccccc2C1=O	-6%	-6%	?	21%	-6%	0%
O=C1NC(=O)N(c2ccccc2)C(=O)/C1=C/C=C/c1ccco1	3%	?	27%	10µM*	8%	-13%
CC1(C)C[C@H]2C=C(C=O)[C@]3(C=O)C[C@]3(C)[C@H]2C1	-37%	0%	4%	50µM*	6%	-3%
CCC1Oc2ccc(C)cc2N(CC(=O)N(Cc2ccncc2)Cc2ccco2)C1=O (stereo not drawn)	-4%	-3%	12%	22µM*	4%	4%
CN1CCN(C(=O)C2=C[C@H](c3ccc(Br)cc3)C[C@H](OCCCCO)O2)CC1	-1%	-5%	8%	22µM*	3%	0%
COc1cc(CN2CCN(Cc3ccc4cc(F)ccc4n3)CC2CCO)cc(OC)c1 (stereo not drawn)	7%	2%	-3%	40µM*	4%	?
COc1ccc(S(=O)(=O)n2nc(OC(=O)c3ccc(C)cc3)cc2N)cc1	-11%	-1%	-8%	-26%	1%	9%
O=C(O)c1cc(-c2ccco2)nn1-c1cccc(Cl)c1	8%	-4%	-15%	63µM*	7%	-4%
COc1ccc(NC(=O)CSc2nnc(-c3ccncc3)n2-c2ccccc2)cc1	/	-2%	/	4%	/	/
CCn1cc2nc(SCc3cc(C)ccc3C)n(Cc3ccc(C)cc3)c(=O)c2n1	/	-12%	/	8%	/	/
O=C(N/N=C/C=C/c1ccccc1[N+](=O)[O-])c1cccs1	-2%	-2%	/	-16%	2%	-7%
O=C(N/N=C/C=C/c1ccc([N+](=O)[O-])cc1)C1COc2ccccc2O1 (stereo not drawn)	10%	-10%	?	-10%	2%	-1%
